16 molecules from PubChem BioAssay can be followed below.

Test [1] can be described thus: sensitizers of A549 cells to miR-34 induction, primary screen, imaging, A549 dox-inducible miR-34, nuclei and caspase counts (AID 1347080). The conditions noted are these: A549 miR-34 inducible, Hoechst nuclei count, 48 h.
The nature of test [2]: survival rescue of mitochondrial mutant cells in low glucose, primary screen, MELAS cybrids, Rieske KO mouse fibroblasts, CellTiter-Glo (AID 1508586;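 active means mean z-score across replicates of 1.96 or higher in either the MELAS or the Rieske mutant cell line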;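 further: z relative to plate mean and SD of compound and empty wells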).
The target in test [3] is NAD(+) hydrolase SARM1 (Homo sapiens) (UniProt Q6SZW1). The test can be described thus: SARM1 TIR NADase inhibitors, cell lysate, NAD-Glo luminescence (AID 1508614;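 active means compound whose remaining NAD level is above about 45 nM, limit read from the data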). Conditions: SAM-TIR HEK293T lysate NADase, at 1 µM, stronger effect = higher value.
Sequence of NAD(+) hydrolase SARM1 (Homo sapiens) (Q6SZW1 whole entry, looked up, the tested form may be a part): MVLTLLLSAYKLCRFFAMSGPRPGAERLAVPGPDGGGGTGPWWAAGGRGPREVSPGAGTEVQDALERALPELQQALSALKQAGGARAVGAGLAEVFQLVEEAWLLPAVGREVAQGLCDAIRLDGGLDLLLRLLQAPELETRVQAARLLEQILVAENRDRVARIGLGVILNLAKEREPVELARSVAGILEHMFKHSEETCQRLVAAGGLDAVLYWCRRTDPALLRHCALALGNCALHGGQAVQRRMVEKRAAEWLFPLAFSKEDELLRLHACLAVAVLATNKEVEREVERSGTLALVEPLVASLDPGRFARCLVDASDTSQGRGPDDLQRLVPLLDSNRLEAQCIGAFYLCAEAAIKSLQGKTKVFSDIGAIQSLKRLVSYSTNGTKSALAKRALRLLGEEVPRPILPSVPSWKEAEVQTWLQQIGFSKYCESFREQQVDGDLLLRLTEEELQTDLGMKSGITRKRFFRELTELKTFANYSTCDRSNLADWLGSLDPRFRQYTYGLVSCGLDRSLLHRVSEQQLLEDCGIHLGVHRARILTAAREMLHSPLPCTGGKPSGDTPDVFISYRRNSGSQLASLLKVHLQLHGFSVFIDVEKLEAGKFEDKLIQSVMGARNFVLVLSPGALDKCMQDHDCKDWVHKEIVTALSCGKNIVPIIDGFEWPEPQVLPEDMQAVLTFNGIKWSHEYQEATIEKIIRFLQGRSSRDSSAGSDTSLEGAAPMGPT
The target in test [4] is Mitogen-activated protein kinase 7 (Homo sapiens) (UniProt Q13164). The test can be described thus: ERK5 transactivation activators in reporter cells, primary screen, cell-based, HTS (AID 1508626;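 active means luciferase signal above three times the same-plate solvent-only control wells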;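 further: luciferase driven by Gal4-ERK5 fusion binding five Gal4 sites before minimal TATA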). The conditions noted are these: HeLa Gal4-ERK5 transactivation, 18 h, at 5 µM, stronger effect = higher value.
Sequence of Mitogen-activated protein kinase 7 (Homo sapiens) (Q13164 whole entry, looked up, the tested form may be a part): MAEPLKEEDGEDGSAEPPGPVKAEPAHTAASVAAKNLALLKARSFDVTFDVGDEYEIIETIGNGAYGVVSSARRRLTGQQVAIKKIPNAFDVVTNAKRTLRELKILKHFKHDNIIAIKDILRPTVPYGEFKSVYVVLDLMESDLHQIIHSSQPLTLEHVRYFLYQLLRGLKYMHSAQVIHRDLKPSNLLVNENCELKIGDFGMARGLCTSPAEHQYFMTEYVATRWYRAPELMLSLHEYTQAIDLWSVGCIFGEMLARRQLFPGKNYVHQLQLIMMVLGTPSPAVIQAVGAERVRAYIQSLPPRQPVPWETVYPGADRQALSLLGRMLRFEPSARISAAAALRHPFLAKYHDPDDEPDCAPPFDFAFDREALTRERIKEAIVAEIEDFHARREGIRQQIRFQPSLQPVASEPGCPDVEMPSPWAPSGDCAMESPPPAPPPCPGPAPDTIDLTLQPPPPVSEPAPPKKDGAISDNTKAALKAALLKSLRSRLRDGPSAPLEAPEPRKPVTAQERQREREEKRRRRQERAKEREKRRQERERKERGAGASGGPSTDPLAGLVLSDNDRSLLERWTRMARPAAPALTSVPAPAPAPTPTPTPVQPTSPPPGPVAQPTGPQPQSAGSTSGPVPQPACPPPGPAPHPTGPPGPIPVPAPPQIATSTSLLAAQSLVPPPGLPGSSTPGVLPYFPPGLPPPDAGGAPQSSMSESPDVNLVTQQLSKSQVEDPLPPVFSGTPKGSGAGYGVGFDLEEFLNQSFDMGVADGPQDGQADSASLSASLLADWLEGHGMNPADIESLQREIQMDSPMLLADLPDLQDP
The mark [5] stands for this setting: stronger effect = lower value, cell number ratio, induced over uninduced.
[6] abbreviates: measured here: relative caspase fold change +Dox/-Dox.
Setting [7] is: measured here: total cells with miR-34 induction, stronger effect = lower value.
Where [8] appears, read: measured here: total cells without miR-34 induction.
Where [9] appears, read: MELAS cybrid survival, CellTiter-Glo 48 h, stronger effect = higher value.
The mark [10] stands for this setting: Rieske KO mouse fibroblast survival, CellTiter-Glo 72 h.

“And” between values parts separate entries of the source, which are not always exact repeats. Equal entries are not always repeated. The source made the active and inactive calls.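 How the source made its calls, unless noted: active means compounds whose cell count with miR-34 switched on is under 0.7 times the count with it off; inactive means the rest.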

Consider `O=C(CCCCC(=O)Nc1c(I)cc(I)c(C(=O)O)c1I)Nc1c(I)cc(I)c(C(=O)O)c1I`, for which the results for the fold change in test [1] (setting [5]) and in test [1] (setting [6]) were 0.893 (inactive) and 1.51, respectively. Moreover, the cell count in test [1] (setting [7]) came to 9730; in test [1] (setting [8]) it was 10900. In addition, the z-score in test [2] (setting [9]) is 0.645 (inactive); in test [2] (setting [10]) it was -0.141. Besides, the remaining NAD in test [3] was 10 nM (inactive). Also, the luciferase signal in test [4] is 44 AU (inactive).

With `COc1ccc(C(=O)c2ccccc2)c(O)c1`, the fold change is 0.864 (inactive) and 0.859 (inactive) in test [1] (setting [5]); 1.19 and 0.952 in test [1] (setting [6]). Besides, the cell count was 7820 and 11100 in test [1] (setting [7]); 9050 and 12900 in test [1] (setting [8]). For the same molecule, the z-score in test [2] (setting [9]) is -0.0705 (inactive); in test [2] (setting [10]), -1.09. Moreover, in test [3], the remaining NAD is 10 nM (inactive). Besides, the luciferase signal in test [4] was 36 AU (inactive).

Consider `Nc1ccc(S(=O)(=O)Nc2nccs2)cc1`, for which the fold change is 0.93 (inactive) and 0.957 (inactive) and 0.871 (inactive) in test [1] (setting [5]); 1.04 and 0.824 and 4.44 in test [1] (setting [6]). Moreover, the cell count is 8630 and 7440 and 10900 in test [1] (setting [7]); 9270 and 7780 and 12500 in test [1] (setting [8]). Further, the z-score was -0.000944 (inactive) and 0.344 (inactive) in test [2] (setting [9]); -0.264 and 0.18 in test [2] (setting [10]). The remaining NAD in test [3] is 10 nM (inactive). The luciferase signal in test [4] is 84 AU (inactive).

For `CCCCCCCCNC(C)C(O)c1ccc(SC(C)C)cc1` (stereo not drawn), the fold change is 0.989 (inactive) and 0.828 (inactive) in test [1] (setting [5]); 0.711 and 5.68 in test [1] (setting [6]). Moreover, the cell count in test [1] (setting [7]) is 4220 and 5020; in test [1] (setting [8]), 4270 and 6060. Further, the z-score in test [2] (setting [9]) was -2.11; in test [2] (setting [10]), 11.2. Moreover, in test [3], the remaining NAD is 10 nM (inactive). Moreover, the luciferase signal in test [4] is 60 AU (inactive).

As to `CC[C@]12CCCN3CCc4c(n(c5ccccc45)[C@@](O)(C(=O)OC)C1)[C@@H]32`, the fold change is 0.85 (inactive) in test [1] (setting [5]) and 1.33 in test [1] (setting [6]). The cell count is 8280 in test [1] (setting [7]) and 9750 in test [1] (setting [8]). Moreover, the z-score in test [2] (setting [9]) was 0.291 (inactive); in test [2] (setting [10]), -0.0307. Also, the remaining NAD in test [3] was 10 nM (inactive). In test [4], the luciferase signal is 112 AU (inactive).

As to `OC(CCN1CCCCC1)(c1ccccc1)c1ccccc1`, the figures for the fold change in test [1] (setting [5]) and in test [1] (setting [6]) were 0.941 (inactive) and 1.61, respectively. For the same molecule, the cell count is 9230 in test [1] (setting [7]) and 9810 in test [1] (setting [8]). Further, the z-score in test [2] (setting [9]) was -1.04 (inactive); in test [2] (setting [10]) it was -0.829. In addition, the remaining NAD in test [3] is 10 nM (inactive). In addition, the luciferase signal in test [4] was 36 AU (inactive).

Turning to `O=C(O)CCNC(=O)c1ccccc1`, the fold change in test [1] (setting [5]) is 0.9 (inactive); in test [1] (setting [6]), 0.686. For the same molecule, the cell count worked out at 8280 in test [1] (setting [7]) and 9200 in test [1] (setting [8]). Moreover, the z-score is -0.217 (inactive) in test [2] (setting [9]) and -0.148 in test [2] (setting [10]). For the same molecule, in test [3], the remaining NAD is 10 nM (inactive). Further, the luciferase signal in test [4] is 20 AU (inactive).

Take `CCCCOc1ccc(OCCCN2CCOCC2)cc1`: the fold change in test [1] (setting [5]) is 0.766 (inactive) and 0.863 (inactive) and 0.924 (inactive); in test [1] (setting [6]), 1.42 and 1.47 and 3.29. In addition, the cell count in test [1] (setting [7]) is 7600 and 7830 and 11600; in test [1] (setting [8]), 9930 and 9070 and 12500. In addition, the z-score in test [2] (setting [9]) was -0.0227 (inactive) and 0.258 (inactive); in test [2] (setting [10]) it was -0.168 and -0.646. Besides, the remaining NAD in test [3] was 10 nM (inactive). For the same molecule, the luciferase signal in test [4] was 36 AU (inactive).

For `O=C(O)CCC(=O)Nc1ccc(S(=O)(=O)Nc2nccs2)cc1`, the fold change was 0.889 (inactive) and 0.92 (inactive) in test [1] (setting [5]); 0.9 and 3.43 in test [1] (setting [6]). For the same molecule, the cell count was 8630 and 11000 in test [1] (setting [7]); 9720 and 12000 in test [1] (setting [8]). Further, the figures for the z-score in test [2] (setting [9]) and in test [2] (setting [10]) were 0.0389 (inactive) and 0.552, respectively. In addition, in test [3], the remaining NAD was 10 nM (inactive). Also, the luciferase signal in test [4] is 28 AU (inactive).

Regarding `NC(N)=NCCN1CCCCCCC1`, the fold change is 0.903 (inactive) and 0.92 (inactive) in test [1] (setting [5]); 1.86 and 0.829 in test [1] (setting [6]). Moreover, the cell count was 8660 and 10700 in test [1] (setting [7]); 9590 and 11600 in test [1] (setting [8]). The z-score in test [2] (setting [9]) was -0.808 (inactive); in test [2] (setting [10]), 0.402. For the same molecule, the remaining NAD in test [3] was 10 nM (inactive). Besides, the luciferase signal in test [4] is 32 AU (inactive).

Turning to `CCOC(=O)NNc1nncc2ccccc12`, the fold change in test [1] (setting [5]) is 0.882 (inactive); in test [1] (setting [6]), 0.778. Further, the cell count in test [1] (setting [7]) was determined as 8120; in test [1] (setting [8]), 9200. For the same molecule, the z-score is -0.647 (inactive) in test [2] (setting [9]) and -0.171 in test [2] (setting [10]). Besides, in test [3], the remaining NAD is 10 nM (inactive). Also, in test [4], the luciferase signal is 36 AU (inactive).

On to `NC(N)=NS(=O)(=O)c1ccc(N)cc1`, for which the fold change in test [1] (setting [5]) is 0.891 (inactive) and 0.893 (inactive) and 0.92 (inactive); in test [1] (setting [6]) it was 1.33 and 1.72 and 4.63. Further, the cell count in test [1] (setting [7]) was 7720 and 8610 and 11300; in test [1] (setting [8]) it was 8670 and 9630 and 12200. Moreover, the z-score in test [2] (setting [9]) was -0.23 (inactive) and -0.511 (inactive); in test [2] (setting [10]) it was -0.172 and -0.306. Also, in test [3], the remaining NAD is 10 nM (inactive). In test [4], the luciferase signal was 188 AU (inactive).

Take `COc1ccc(C(=O)c2ccccc2O)c(O)c1`: the fold change in test [1] (setting [5]) is 0.854 (inactive) and 0.825 (inactive); in test [1] (setting [6]), 1.04 and 0.52. In addition, the cell count in test [1] (setting [7]) was 8680 and 11300; in test [1] (setting [8]) it was 10200 and 13700. Besides, the z-score in test [2] (setting [9]) is 0.849 (inactive); in test [2] (setting [10]), -0.0959. Besides, the remaining NAD in test [3] is 10 nM (inactive). In addition, the luciferase signal in test [4] was 92 AU (inactive).

On to `CCCCc1nc(Cl)c(CO)n1Cc1ccc(-c2ccccc2-c2nn[nH]n2)cc1`, for which the fold change in test [1] (setting [5]) is 0.884 (inactive) and 0.804 (inactive); in test [1] (setting [6]) it was 0.724 and 6.97. Further, the cell count is 7690 and 9920 in test [1] (setting [7]); 8690 and 12300 in test [1] (setting [8]). Also, the z-score is -0.213 (inactive) and 0.409 (inactive) in test [2] (setting [9]); -0.0146 and 0.701 in test [2] (setting [10]). Moreover, the remaining NAD in test [3] is 10 nM (inactive). Also, the luciferase signal in test [4] was 44 AU (inactive).

On to `CC1CC(OC(=O)C(O)c2ccccc2)CC(C)(C)N1C` (stereo not drawn), for which the fold change in test [1] (setting [5]) was 0.792 (inactive); in test [1] (setting [6]), 1.56. Further, the cell count in test [1] (setting [7]) was determined as 7700; in test [1] (setting [8]), 9720. The z-score was -0.0236 (inactive) in test [2] (setting [9]) and -0.373 in test [2] (setting [10]). Also, the remaining NAD in test [3] is 10 nM (inactive). For the same molecule, the luciferase signal in test [4] was 48 AU (inactive).

As to `Cc1cc(C)nc(NS(=O)(=O)c2ccc(N)cc2)n1`, the fold change in test [1] (setting [5]) was 0.847 (inactive) and 0.927 (inactive) and 0.901 (inactive); in test [1] (setting [6]), 1.07 and 0.872 and 2.46. The cell count in test [1] (setting [7]) was 9060 and 8070 and 10900; in test [1] (setting [8]), 10700 and 8710 and 12100. Also, the z-score in test [2] (setting [9]) was -0.0833 (inactive) and 0.863 (inactive); in test [2] (setting [10]) it was -0.156 and 0.665. Also, the remaining NAD in test [3] was 10 nM (inactive). For the same molecule, the luciferase signal in test [4] was 36 AU (inactive).
